Source: PubChem BioAssay (Tox21)
More than one record can exist for a structure, and the calls need not agree. Calls of active or inactive are those of the source. Unless noted, calls come from the whole dose curve; as a rule, active = well fitted curve in the direction sought with a large enough effect in the repeat runs; inconclusive = weak or mixed curves; inactive = no such curve, though single readings can be large; an effect the other way counts as inactive or inconclusive.

Tests used:
[1] = tested on: thyroid hormone receptor (rat, GH3 cells); assay: qHTS assay to identify small molecule agonists of the thyroid receptor (TR) signaling pathway (AID 743066; calls by dose curve)
[2] = biological target: Estrogen receptor (Homo sapiens) (UniProt P03372); assay: qHTS assay to identify small molecule antagonists of the estrogen receptor alpha (ER-alpha) signaling pathway (AID 743069; active = well fitted curve in the direction sought with a large enough effect in the signal ratio in the repeat runs, not every such curve was filed as active; inconclusive = weak or mixed curves, or effect the other way; inactive = no such curve, though single readings can be large or run the other way; the % refers to the signal ratio)
Estrogen receptor (Homo sapiens), sequence (P03372 whole entry, looked up): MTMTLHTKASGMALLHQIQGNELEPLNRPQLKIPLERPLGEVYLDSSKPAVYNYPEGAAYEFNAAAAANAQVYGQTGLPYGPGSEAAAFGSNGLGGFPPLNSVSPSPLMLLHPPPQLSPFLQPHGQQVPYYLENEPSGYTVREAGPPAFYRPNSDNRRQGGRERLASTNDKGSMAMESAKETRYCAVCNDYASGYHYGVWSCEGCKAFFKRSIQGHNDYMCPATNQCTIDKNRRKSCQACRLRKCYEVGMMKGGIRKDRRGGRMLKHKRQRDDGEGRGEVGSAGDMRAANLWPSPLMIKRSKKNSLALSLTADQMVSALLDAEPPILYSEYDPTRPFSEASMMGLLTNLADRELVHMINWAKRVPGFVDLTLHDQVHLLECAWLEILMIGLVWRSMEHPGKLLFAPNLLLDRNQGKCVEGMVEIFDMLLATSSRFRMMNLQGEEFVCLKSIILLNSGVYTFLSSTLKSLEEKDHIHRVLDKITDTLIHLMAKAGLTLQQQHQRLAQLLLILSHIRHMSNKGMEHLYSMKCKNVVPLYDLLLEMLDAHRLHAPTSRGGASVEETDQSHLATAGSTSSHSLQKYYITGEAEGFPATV
In short: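 HEK293 cells stably carrying an ER-alpha-UAS-bla beta-lactamase reporter were pre-cultured overnight in 2% charcoal-stripped FBS medium. Test compounds in DMSO were added together with 17beta-estradiol for 18 hr at 37C. Read-out was fluorescence after 2 hr with LiveBLAzer B/G FRET substrate at room temperature.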

[3] = qHTS assay to identify small molecule antagonists of the estrogen receptor alpha (ER-alpha) signaling pathway - cell viability counter screen (AID 743074; calls by dose curve; note: nearly all actives have a fitted effect of over 45% in size)
[4] = biological target: Estrogen receptor (Homo sapiens) (UniProt P03372); assay: qHTS assay to identify small molecule agonists of the estrogen receptor alpha (ER-alpha) signaling pathway (AID 743075; calls by dose curve; note: potency is the fitted concentration of half-maximal effect)
[5] = biological target: Estrogen receptor (Homo sapiens) (UniProt P03372); assay: qHTS assay to identify small molecule agonists of the estrogen receptor alpha (ER-alpha) signaling pathway using the BG1 cell line (AID 743079); note: nearly all actives have a fitted effect of over 20% in size; note: potency is the fitted concentration of half-maximal effect
[6] = qHTS assay to identify small molecule antagonists of the estrogen receptor alpha (ER-alpha) signaling pathway using the BG1 cell line (AID 743080; calls by dose curve; note: series mostly up to about 70 µM; nearly all actives have a fitted effect of over 25% in size)
In short: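 Antagonist mode: compounds in DMSO were pinned onto BG1-Luc-4E2 cells alongside 17beta-estradiol agonist, incubated 21.5 h, and ERE-driven luciferase measured with ONE-Glo. Cytotoxicity was multiplexed using CellTiter-Fluor fluorescence.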

[7] = qHTS assay to identify small molecule antagonists of the estrogen receptor alpha (ER-alpha) signaling pathway using the BG1 cell line - cell viability counter screen (AID 743081);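 note: compound given together with 17beta-estradiol as the ER stimulus; series mostly up to about 70 µM; nearly all actives have a fitted effect of over 45% in size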
Aromatase (Homo sapiens) = Aromatase (Homo sapiens) (UniProt P11511); assay: qHTS assay to identify aromatase inhibitors (AID 743083); note: series mostly up to about 70 µM; nearly all actives have a fitted effect of over 55% in size
Aromatase (Homo sapiens), sequence (P11511 whole entry, looked up): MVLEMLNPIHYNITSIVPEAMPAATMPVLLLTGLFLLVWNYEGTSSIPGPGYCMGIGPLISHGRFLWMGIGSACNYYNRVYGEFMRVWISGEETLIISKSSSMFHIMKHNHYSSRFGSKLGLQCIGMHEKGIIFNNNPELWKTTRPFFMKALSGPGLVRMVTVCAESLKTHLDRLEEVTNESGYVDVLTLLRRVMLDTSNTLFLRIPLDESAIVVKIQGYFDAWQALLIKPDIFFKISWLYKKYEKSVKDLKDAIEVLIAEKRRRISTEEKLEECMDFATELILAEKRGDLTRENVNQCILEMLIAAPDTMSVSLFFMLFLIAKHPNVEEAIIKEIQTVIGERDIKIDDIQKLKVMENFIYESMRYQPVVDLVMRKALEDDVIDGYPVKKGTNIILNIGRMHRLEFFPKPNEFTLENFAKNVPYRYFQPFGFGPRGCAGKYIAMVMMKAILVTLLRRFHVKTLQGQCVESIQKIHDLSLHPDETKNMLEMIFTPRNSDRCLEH

[8] = qHTS assay to identify aromatase inhibitors - cell viability counter screen (AID 743084);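 note: cells stimulated with testosterone during compound exposure; nearly all actives have a fitted effect of over 55% in size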
[9] = biological target: Aryl hydrocarbon receptor (Homo sapiens) (UniProt P35869); assay: qHTS assay to identify small molecule that activate the aryl hydrocarbon receptor (AhR) signaling pathway (AID 743085); note: nearly all actives have a fitted effect of over 15% in size; note: potency is the fitted concentration of half-maximal effect
Aryl hydrocarbon receptor (Homo sapiens), sequence (P35869 whole entry, looked up): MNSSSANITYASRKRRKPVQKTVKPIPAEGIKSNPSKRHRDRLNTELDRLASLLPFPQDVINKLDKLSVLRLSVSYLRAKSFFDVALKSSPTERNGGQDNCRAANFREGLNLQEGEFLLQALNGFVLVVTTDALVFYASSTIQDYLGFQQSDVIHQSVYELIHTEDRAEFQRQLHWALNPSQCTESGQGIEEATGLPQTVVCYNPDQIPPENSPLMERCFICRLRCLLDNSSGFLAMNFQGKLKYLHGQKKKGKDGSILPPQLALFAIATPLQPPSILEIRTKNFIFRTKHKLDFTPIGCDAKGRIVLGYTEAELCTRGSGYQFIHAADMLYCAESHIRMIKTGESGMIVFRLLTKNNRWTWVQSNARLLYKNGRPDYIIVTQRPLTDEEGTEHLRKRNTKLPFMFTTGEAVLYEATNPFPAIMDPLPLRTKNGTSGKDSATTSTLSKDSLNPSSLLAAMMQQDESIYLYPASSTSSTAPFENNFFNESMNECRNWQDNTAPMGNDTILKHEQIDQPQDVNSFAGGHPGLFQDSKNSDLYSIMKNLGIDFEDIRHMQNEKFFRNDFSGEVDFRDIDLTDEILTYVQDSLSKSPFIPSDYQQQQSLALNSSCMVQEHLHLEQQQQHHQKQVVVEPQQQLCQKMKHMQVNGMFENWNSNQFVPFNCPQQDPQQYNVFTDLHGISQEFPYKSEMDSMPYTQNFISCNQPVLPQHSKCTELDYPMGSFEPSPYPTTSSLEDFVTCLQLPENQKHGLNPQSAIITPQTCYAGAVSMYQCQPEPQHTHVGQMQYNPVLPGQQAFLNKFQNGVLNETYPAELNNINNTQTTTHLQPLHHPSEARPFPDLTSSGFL
In short: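 Reporter assay in engineered HepG2 line HG2L7.5c1, whose plasmid carries twenty dioxin responsive elements upstream of firefly luciferase. Treatment lasted 24 h at 37C; ONE-Glo luminescence gauged induction.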

Measured: Potency

O=C(Nc1ccccc1)OCC(CN1CCCCC1)OC(=O)Nc1ccccc1 (stereo not given)
inactive: [1] | [2] | [3] | [4] | [5] | [6] | [7] | Aromatase (Homo sapiens) | [8] | [9]

CC(=O)SCc1ccco1
inactive: [1] | [2] | [3] | [4] | [5] | [6] | [7] | Aromatase (Homo sapiens) | [8] | [9]

CCCCCCCCN(C)C
inactive: [1] | [2] | [3] | [4] | [5] | [6] | [7] | Aromatase (Homo sapiens) | [8]

CCCCCCCCCCCCCCC1CO1 (stereo not given)
inactive: [1] | [2] | [3] | [4] | [5] | [6] | [7] | Aromatase (Homo sapiens) | [8] | [9]

CCCc1ccccc1
inactive: [1] | [2] | [3] | [4] | [5] | [6] | [7] | Aromatase (Homo sapiens) | [8]

CC(=O)N(O)CCCCCNC(=O)CCC(=O)N(O)CCCCCNC(=O)CCC(=O)N(O)CCCCCN
inactive: [1] | [2] | [3] | [4] | [5] | [6] | [7] | Aromatase (Homo sapiens) | [8] | [9]

c1ccc(CNCc2ccccc2)cc1
inactive: [1] | [2] | [3] | [4] | [5] | [6] | [7] | Aromatase (Homo sapiens) | [8] | [9]

CCCCOC(O)CC (stereo not given)
inactive: [1] | [2] | [3] | [4] | [5] | [6] | [7] | Aromatase (Homo sapiens) | [8] | [9]

CCN(CC)CCOC(=O)C1(c2ccccc2)CCCC1
inactive: [1] | [2] | [3] | [4] | [5] | [6] | [7] | Aromatase (Homo sapiens) | [8]

Cc1ccc(C(N)=O)cc1N
inactive: [1] | [2] | [3] | [4] | [5] | [6] | [7] | Aromatase (Homo sapiens) | [8]

C=CCCCCCC
inactive: [1] | [2] | [3] | [4] | [5] | [6] | [7] | Aromatase (Homo sapiens) | [8] | [9]

CC(C(=O)O)c1ccc(-c2ccccc2)c(F)c1 (stereo not given)
inactive: [1] | [2] | [3] | [4] | [6] | [7] | Aromatase (Homo sapiens) | [8] | [9]
4.52 µM (active) and inactive: [5]

N=C(N=C(N)N)N1CCOCC1
inactive: [1] | [2] | [3] | [4] | [5] | [6] | [7] | Aromatase (Homo sapiens) | [8] | [9]

Cc1ccc(C(=O)C(C)CN2CCCCC2)cc1 (stereo not given)
26.6 µM (active) and inactive: [5]
inactive: [1] | [2] | [3] | [4] | [6] | [7] | Aromatase (Homo sapiens) | [8] | [9]

CC(C)CC=O
inactive: [1] | [2] | [3] | [4] | [5] | [6] | [7] | Aromatase (Homo sapiens) | [8] | [9]

CCCCCCCCCCCCCCCBr
inactive: [1] | [2] | [3] | [4] | [5] | [6] | [7] | Aromatase (Homo sapiens) | [8] | [9]

CCOC(=S)SSC(=S)OCC
inactive: [1] | [2] | [3] | [4] | [5] | [6] | [7] | Aromatase (Homo sapiens) | [8] | [9]

CCCCOC(=O)/C=C\C(=O)OCCCC
inactive: [1] | [2] | [3] | [4] | [5] | [6] | [7] | Aromatase (Homo sapiens) | [8] | [9]

O=C(Cl)c1ccc([N+](=O)[O-])cc1
inactive: [1] | [2] | [3] | [4] | [5] | [6] | [7] | Aromatase (Homo sapiens) | [8]

C=C(C)C(=O)OCCN(C)C
inactive: [1] | [2] | [3] | [4] | [5] | [6] | [7] | Aromatase (Homo sapiens) | [8] | [9]

CCCCOc1cc(C(=O)OCCN(CC)CC)ccc1N
inactive: [1] | [2] | [3] | [4] | [5] | [6] | [7] | Aromatase (Homo sapiens) | [8]

Oc1ccc(O)c2c(O)cccc12
inactive: [1] | [2] | [3] | [4] | [5] | [6] | [7] | Aromatase (Homo sapiens) | [8]
active: [9] 12.1 µM

Cc1ncsc1CCO
inactive: [1] | [2] | [3] | [4] | [5] | [6] | [7] | Aromatase (Homo sapiens) | [8] | [9]

CCN(CC)CCNC(C(=O)OCCC(C)C)c1ccccc1 (stereo not given)
inactive: [1] | [2] | [3] | [4] | [5] | [6] | [7] | Aromatase (Homo sapiens) | [8] | [9]

CCCCCOC(=O)COc1cc(N2C(=O)C3=C(CCCC3)C2=O)c(F)cc1Cl
inactive: [1] | [2] | [3] | [4] | [5] | [6] | [7] | Aromatase (Homo sapiens) | [8] | [9]

CC[C@H](C)[C@@H](C(=O)O)n1sc2ccccc2c1=O
inactive: [1] | [2] | [3] | [4] | [5] | [6] | [7] | Aromatase (Homo sapiens) | [8] | [9]

O=C1[C@H](CC[C@H](O)c2ccc(F)cc2)[C@@H](c2ccc(O)cc2)N1c1ccc(F)cc1
inactive: [1] | [2] | [3] | [4] | [5] | [6] | [7] | Aromatase (Homo sapiens) | [8]

CC(=O)CC(=O)c1ccccc1
inactive: [1] | [2] | [3] | [4] | [6] | [7] | Aromatase (Homo sapiens) | [8] | [9]
active: [5] 34.6 µM

O=C(Cl)c1c(Cl)cccc1Cl
inactive: [1] | [2] | [3] | [4] | [5] | [6] | [7] | Aromatase (Homo sapiens) | [8] | [9]

CCCCCCCCCO
inactive: [1] | [2] | [3] | [4] | [5] | [6] | [7] | Aromatase (Homo sapiens) | [8] | [9]

C[C@H](CCC(=O)O)[C@H]1CC[C@H]2[C@@H]3[C@H](O)C[C@@H]4C[C@H](O)CC[C@]4(C)[C@H]3CC[C@]12C
inactive: [1] | [2] | [3] | [4] | [5] | [6] | [7] | Aromatase (Homo sapiens) | [8] | [9]

O=C(O)COC(=O)Cc1ccccc1Nc1c(Cl)cccc1Cl
inactive: [1] | [2] | [3] | [4] | [5] | [6] | [7] | Aromatase (Homo sapiens) | [8] | [9]

Nc1nc(N)c2nc(CNc3ccc(C(=O)N[C@@H](CCC(=O)O)C(=O)O)cc3)cnc2n1
inactive: [1] | [2] | [3] | [4] | [5] | [6] | [7] | Aromatase (Homo sapiens) | [8] | [9]

C=CC[N+]1([C@H]2C[C@H]3[C@@H]4CC[C@H]5C[C@H](OC(C)=O)[C@@H](N6CCCCC6)C[C@]5(C)[C@H]4CC[C@]3(C)[C@H]2OC(=O)CC)CCCCC1
inactive: [1] | [2] | [3] | [4] | [5] | [6] | [7] | Aromatase (Homo sapiens) | [8] | [9]

CC(C)(C)c1cc(CCC(=O)OCC(COC(=O)CCc2cc(C(C)(C)C)c(O)c(C(C)(C)C)c2)(COC(=O)CCc2cc(C(C)(C)C)c(O)c(C(C)(C)C)c2)COC(=O)CCc2cc(C(C)(C)C)c(O)c(C(C)(C)C)c2)cc(C(C)(C)C)c1O
active: [4] 0.0074 µM [inconclusive] | [5] 4.11 µM
inactive: [1] | [2] | [3] | [6] | [7] | Aromatase (Homo sapiens) | [8] | [9]

NCCCOCCOCCOCCCN
inactive: [1] | [2] | [3] | [4] | [5] | [6] | [7] | Aromatase (Homo sapiens) | [8] | [9]

NCCCN(CCO)CCO
inactive: [1] | [2] | [3] | [4] | [5] | [6] | [7] | Aromatase (Homo sapiens) | [8] | [9]

CC[C@@H]1C[C@H](N(Cc2cc(C(F)(F)F)cc(C(F)(F)F)c2)C(C)=O)c2cc(C(F)(F)F)ccc2N1C(=O)OC(C)C
inactive: [1] | [2] | [3] | [4] | [5] | [6]

Cc1cccc(Oc2ccccc2)c1
inactive: [1] | [2] | [3] | [4] | [5] | [6] | [7] | [8]

O=C(O)C1CCC(C(=O)O)CC1 (stereo not given)
inactive: [1] | [2] | [3] | [4] | [5] | [6] | [7] | Aromatase (Homo sapiens) | [8] | [9]

CN(C)CCCOc1nn(Cc2ccccc2)c2ccccc12
inactive: [1] | [2] | [3] | [4] | [5] | [6] | [7] | Aromatase (Homo sapiens) | [8] | [9]

O=C(C(=O)c1ccc(Br)cc1)c1ccc(Br)cc1
inactive: [1] | [2] | [3] | [4] | [5] | [6] | [7] | Aromatase (Homo sapiens) | [8] | [9]

N[C@H]1C(O)O[C@H](CO)[C@H](O)[C@@H]1O (stereo not given in full)
inactive: [1] | [2] | [3] | [4] | [5] | [6] | [7] | Aromatase (Homo sapiens) | [8] | [9]

OC(CCN1CCCCC1)(c1ccccc1)C1CCCCC1 (stereo not given)
inactive: [1] | [2] | [3] | [4] | [5] | [7] | Aromatase (Homo sapiens) | [8] | [9]

CCCC(=O)OCC
inactive: [1] | [2] | [3] | [4] | [5] | [6] | [7] | Aromatase (Homo sapiens) | [8] | [9]

FC(F)(F)C(F)(F)C(F)(F)C(F)(F)C(F)(F)C(F)(F)CCI
inactive: [1] | [2] | [3] | [4] | [5] | [6] | [7] | Aromatase (Homo sapiens) | [8] | [9]

O=S(=O)(O)c1ccc(O)c2ncccc12
inactive: [1] | [2] | [3] | [4] | [5] | [6] | Aromatase (Homo sapiens) | [8] | [9]

CCCCCCCCC(CO)CCCCCC (stereo not given)
inactive: [1] | [2] | [3] | [4] | [5] | [6] | [7] | Aromatase (Homo sapiens) | [8] | [9]
